PubChem BioAssay (EPA / NIEHS)
Activity calls are given as the source filed them. How the source made its calls: active means hit-call score of the fitted dose curve at least 0.9, where 1 is the maximum; inactive means score below 0.9.

How the values were obtained:
Settings in all cases: mRNA level, 48 h; actives raise or lower the signal
[1] = read-out: Cytochrome P450 3A4 (Homo sapiens) (UniProt P08684); assay: LTEA_HepaRG_CYP3A4: Life Technologies and Expression Analysis (LTEA) Assay for CYP3A4 using HepaRG (AID 2283487)
Outline: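 Differentiated HepaRG cells in serum-free induction medium exposed in duplicate for 48 h to 8 half-log concentrations up to 100 uM in 0.5% DMSO. CYP3A4 mRNA measured by qRT-PCR normalized to ACTB, GAPDH and POLR2A; bidirectional fit versus DMSO.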

[2] = read-out: DNA damage-inducible transcript 3 (DDIT3), DDIT3 (gene 1649); assay: LTEA_HepaRG_DDIT3: Life Technologies and Expression Analysis (LTEA) Assay for DNA damage-inducible transcript 3 (DDIT3) using HepaRG (AID 2283488)
Outline: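 HepaRG plated 48 h, switched to serum-free induction medium, dosed 48 h (100 uM top, half-log, 8 pts, 0.5% DMSO, n=2); RNA isolated; DDIT3 by qRT-PCR; bidirectional curve fit vs DMSO.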

[3] = read-out: Pro-epidermal growth factor (Homo sapiens) (UniProt P01133); assay: LTEA_HepaRG_EGF: Life Technologies and Expression Analysis (LTEA) Assay for Epidermal growth factor (EGF) using HepaRG (AID 2283489)
Outline: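 Concentration-response mRNA assay: HepaRG cells dosed 48 h (max 100 uM, 0.5% DMSO), EGF measured by qRT-PCR and normalized to ACTB/GAPDH/POLR2A.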

[4] = read-out: Early growth response protein 1 (EGR1) transcription factor, EGR1 (gene 1958); assay: LTEA_HepaRG_EGR1: Life Technologies and Expression Analysis (LTEA) Assay for Early growth response protein 1 (EGR1) transcription factor using HepaRG (AID 2283490)
Outline: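 Differentiated human HepaRG cells in serum-free induction medium were exposed in duplicate for 48 h to eight concentrations (top 100 uM, half-log steps) in 0.5% DMSO. EGR1 mRNA was quantified by qRT-PCR, normalized to ACTB, GAPDH and POLR2A, and fitted bidirectionally versus DMSO.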

[5] = read-out: Ezrin (EZR), EZR (gene 7430); assay: LTEA_HepaRG_EZR: Life Technologies and Expression Analysis (LTEA) Assay for Ezrin (EZR) using HepaRG (AID 2283491)
Outline: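 Differentiated human HepaRG cells, 48 h after plating, were exposed in serum-free induction medium for 48 hours to eight half-log concentrations up to 100 uM in 0.5% DMSO. EZR mRNA was measured by TaqMan qRT-PCR, normalized to ACTB, GAPDH and POLR2A, and fitted bidirectionally against DMSO.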

[6] = read-out: Cytochrome P450 3A7 (Homo sapiens) (UniProt P24462); assay: LTEA_HepaRG_CYP3A7: Life Technologies and Expression Analysis (LTEA) Assay for CYP3A7 using HepaRG (AID 2283492)
Outline: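 qRT-PCR of CYP3A7 in HepaRG lysates after 48 h treatment; concentration-response (8 points, max 100 uM) analysed bidirectionally relative to 0.5% DMSO controls.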

CYP3A5 (gene 1577) = assay: LTEA_HepaRG_CYP3A5: Life Technologies and Expression Analysis (LTEA) Assay for CYP3A5 using HepaRG (AID 2283493)
Outline: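 HepaRG plated 48 h, switched to serum-free induction medium, chemicals added 48 h (max 100 uM, half-log, 0.5% DMSO). RNA isolated; CYP3A5 by TaqMan qRT-PCR. Gain/loss vs DMSO.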

[7] = read-out: Fatty Acid-Binding Protein 1 (FABP1), FABP1 (gene 2168); assay: LTEA_HepaRG_FABP1: Life Technologies and Expression Analysis (LTEA) Assay for Fatty Acid-Binding Protein 1 (FABP1) using HepaRG (AID 2283494)
Outline: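 Differentiated human HepaRG cells were exposed in duplicate for 48 h in serum-free induction medium to 8-point half-log concentration series topping at 100 uM in 0.5% DMSO. FABP1 mRNA measured by TaqMan qRT-PCR, normalized to ACTB/GAPDH/POLR2A; bidirectional fit versus DMSO.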

[8] = read-out: Cytochrome P450 4A22 (Homo sapiens) (UniProt Q5TCH4); assay: LTEA_HepaRG_CYP4A22: Life Technologies and Expression Analysis (LTEA) Assay for Cytochrome P450 4A22 (CYP4A22) using HepaRG (AID 2283495)
Outline: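 Concentration-response (8 points, max 100 uM, 0.5% DMSO) in human HepaRG liver cells after 48 h exposure. CYP4A22 mRNA by TaqMan qRT-PCR with housekeeping-gene normalization.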

[9] = read-out: Cytochrome P450 7A1 (Homo sapiens) (UniProt P22680); assay: LTEA_HepaRG_CYP7A1: Life Technologies and Expression Analysis (LTEA) Assay for Cytochrome P450 7A1 (CYP7A1) using HepaRG (AID 2283496)
Outline: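 HepaRG cells plated 48 h, then switched to serum-free induction medium and exposed in duplicate for 48 h to 8-point half-log series from 100 uM in 0.5% DMSO. CYP7A1 mRNA by qRT-PCR (TaqMan), normalized to ACTB/GAPDH/POLR2A; bidirectional fit versus DMSO.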

Measured: AC50

Sequence of Cytochrome P450 3A4 (Homo sapiens) (P08684 whole entry, looked up): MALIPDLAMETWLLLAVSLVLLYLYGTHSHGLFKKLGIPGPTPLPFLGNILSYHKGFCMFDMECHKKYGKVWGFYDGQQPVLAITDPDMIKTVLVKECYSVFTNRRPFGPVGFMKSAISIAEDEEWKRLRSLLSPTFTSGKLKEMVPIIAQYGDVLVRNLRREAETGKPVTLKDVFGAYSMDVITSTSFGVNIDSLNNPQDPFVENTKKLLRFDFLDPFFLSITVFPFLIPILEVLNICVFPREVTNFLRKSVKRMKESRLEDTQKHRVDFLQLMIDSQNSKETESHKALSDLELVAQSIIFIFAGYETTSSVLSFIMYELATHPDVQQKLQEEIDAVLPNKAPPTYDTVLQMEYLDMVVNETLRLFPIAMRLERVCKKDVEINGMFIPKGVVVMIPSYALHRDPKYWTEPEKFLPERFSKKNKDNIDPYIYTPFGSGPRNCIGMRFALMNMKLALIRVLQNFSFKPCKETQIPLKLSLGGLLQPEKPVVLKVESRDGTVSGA
Sequence of Cytochrome P450 3A7 (Homo sapiens) (P24462 whole entry, looked up): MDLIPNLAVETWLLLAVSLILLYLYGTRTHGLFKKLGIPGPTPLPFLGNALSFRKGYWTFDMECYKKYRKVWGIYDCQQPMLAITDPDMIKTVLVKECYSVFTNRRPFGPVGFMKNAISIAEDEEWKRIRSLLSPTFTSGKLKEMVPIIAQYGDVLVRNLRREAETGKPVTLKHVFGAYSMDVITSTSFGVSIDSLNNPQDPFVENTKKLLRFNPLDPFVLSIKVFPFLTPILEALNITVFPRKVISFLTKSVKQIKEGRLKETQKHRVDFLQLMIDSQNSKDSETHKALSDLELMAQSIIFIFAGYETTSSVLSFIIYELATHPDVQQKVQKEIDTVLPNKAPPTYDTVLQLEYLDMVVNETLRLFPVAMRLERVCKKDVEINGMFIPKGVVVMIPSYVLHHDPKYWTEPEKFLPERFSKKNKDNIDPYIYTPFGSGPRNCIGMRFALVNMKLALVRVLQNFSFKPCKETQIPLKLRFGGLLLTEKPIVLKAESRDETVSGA

N#C[C@@H]1CC(F)(F)CN1C(=O)CNC1CC2CCC(C1)N2c1ncccn1 (some centres not stated)
active: [1] 50 µM
inactive: all other assays above

CCC(=C(c1ccc(O)cc1)c1ccc(OCCN(C)C)cc1)c1ccccc1
active: [1] 2.51 µM | [2] 72.8 µM | [4] 76.5 µM | [6] 3.5 µM | CYP3A5 (gene 1577) 92.9 µM
inactive: [3] | [7] | [8] | [9]

OC1CCC(C2CCCCC2)CC1 (configuration not stated)
not listed: [5]
inactive: all other assays above

O=C(O)c1ccccc1C(c1ccc(O)cc1)c1ccc(O)cc1
inactive: all assays above

CCCCCCC(=O)O
inactive: all assays above

O=C(OCCOCCOC(=O)c1ccccc1)c1ccccc1
inactive: all assays above

c1ccc2c(c1)Cc1ccccc1-2
inactive: all assays above

NC(=O)N(O)[C@@H]1C=C[C@H](Oc2cccc(Oc3ccc(F)cc3)c2)C1
inactive: [3] | [5] | CYP3A5 (gene 1577)
active: [1] 72.1 µM | [2] 35.1 µM | [4] 12.7 µM | [6] 33.7 µM | [7] 74.2 µM | [8] 25.6 µM | [9] 74.2 µM

CC(C)(C)c1cc(C(C)(C)C)c(O)c(C(C)(C)C)c1
active: [1] 8.55 µM | [6] 10.9 µM | [7] 14.1 µM | [9] 16.6 µM
inactive: all other assays above

c1ccc2cc3c(ccc4ccccc43)cc2c1
inactive: [3]
active: [1] 3.99 µM | [2] 17.7 µM | [4] 27.9 µM | [6] 15.7 µM | CYP3A5 (gene 1577) 7.18 µM | [7] 21.7 µM | [8] 26 µM | [9] 20.6 µM

O=C(O)Cc1cc(I)c(Oc2cc(I)c(O)c(I)c2)c(I)c1
active: [1] 50.7 µM | [2] 51.9 µM | [3] 57.3 µM | [4] 51.6 µM | [6] 45.4 µM | CYP3A5 (gene 1577) 26.7 µM | [7] 62 µM | [8] 54.5 µM | [9] 48.2 µM

Cc1oc(-c2ccccc2)nc1CCOc1ccc(C[C@H](Nc2ccccc2C(=O)c2ccccc2)C(=O)O)cc1
active: [1] 12.7 µM | [2] 14.1 µM | [3] 24.9 µM | [4] 87.9 µM | [6] 25.7 µM | CYP3A5 (gene 1577) 30.5 µM | [7] 23.1 µM | [8] 0.189 µM | [9] 23.4 µM

CCCCCCCCOC(=O)CCCCCCCCC(=O)OCCCCCCCC
not listed: [5]
inactive: all other assays above

CC(C)(C)c1ccc(O)c(C(C)(C)C)c1
active: [1] 50 µM
not listed: [5]
inactive: all other assays above

CN(C)C=O
inactive: all assays above

O=[N+]([O-])c1ccc(O)cc1
not listed: [5]
inactive: all other assays above
